Measured values published in PubChem BioAssay (NCI).
This is part of a sample that, as a whole, favours compounds with a hit. Of some 83,000 tested, about 20% had one in any assay.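 Assay: single dose, 48 h. Readout: percent growth (0 = no net growth; negative = cell death). Active: <10.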 Values without a mark were called inactive. Activity calls are given as the source filed them.

How the values were obtained:
Experiment in all cases: NCI-60 one-dose screen, 48 h (100 = growth as untreated, 0 = no growth, -100 = all killed)
Conditions in all cases: 10 µM unless noted
[1] = tested on: DU-145 prostate
[2] = tested on: K-562 leukemia
[3] = tested on: MALME-3M melanoma
[4] = tested on: MDA-MB-231 breast
[5] = tested on: SF-268 CNS
[6] = tested on: SF-295 CNS
[7] = tested on: SF-539 CNS
[8] = tested on: UACC-257 melanoma
[9] = tested on: M14 melanoma
[10] = tested on: HCT-15 colon
[11] = tested on: HT29 colon
[12] = tested on: SNB-75 CNS
[13] = tested on: SNB-19 CNS
[14] = tested on: U251 CNS
[15] = tested on: PC-3 prostate
[16] = tested on: SK-MEL-5 melanoma
[17] = tested on: UACC-62 melanoma
[18] = tested on: LOX IMVI melanoma
[19] = tested on: SK-MEL-28 melanoma

| Structure (SMILES) | growth [1] | growth [2] | growth [3] | growth [4] | growth [5] | growth [6] | growth [7] | growth [8] | growth [9] | growth [10] | growth [11] | growth [12] | growth [13] | growth [14] | growth [15] | growth [16] | growth [17] | growth [18] | growth [19] |
| --- | --- | --- | --- | --- | --- | --- | --- | --- | --- | --- | --- | --- | --- | --- | --- | --- | --- | --- | --- |
| Clc1ccc(C2CC(c3cccc(Nc4ccncc4)c3)=NN2c2cc(Cl)cc(Cl)c2)cc1 (configuration not stated) | 48% | 1.88% (active) | 62.8% | 71.5% | 83.8% | 70.5% | 81.9% | 88.8% | -63.9% (active) | -25.2% (active) | 5.22% (active) | 82.8% | 89.2% | 0.417% (active) | 48.9% | 88.9% | 101% | -44.6% (active) | 74.2% |
| O=C(Nc1ccc(Cl)cc1)Nc1ccc(Cl)c(Cl)c1 | 10.7% | 4.12% (active) | -1.33% (active) | 37.6% | 36.1% | -50.7% (active) | -19.2% (active) | 43% | 22.8% | 3.42% (active) | 28.6% | 51.7% | 15.9% | 8.94% (active) | 9.37% (active) | 24.1% | 5.98% (active) | 7.43% (active) | 35.4% |
| Cc1ccc(-c2c(Br)c(OC(=O)CO[C@@H]3C[C@H](C)CC[C@H]3C(C)C)c(-c3ccc(C)cc3C)c(Br)c2OC(=O)CO[C@H]2C[C@@H](C)CC[C@@H]2C(C)C)c(C)c1 | 106% | 110% | 106% | 96.1% | 100% | 96.2% | 101% | 98.8% | 91.5% | 99.6% | 103% | 85.6% | 101% | 99.1% | 92.8% | 55.3% | 102% | 94.4% | 108% |
| COc1ccc(C(O)c2cc3c(N)c(C(=O)Nc4cccc(OC)c4)sc3nc2C)cc1 (configuration not stated) | 6.75% (active) | 7.83% (active) | 52.3% | 12.1% | 27% | 3.76% (active) | -12% (active) | 49.7% | 11.8% | 15.6% | 2.47% (active) | -2.98% (active) | 36.1% | 9.2% (active) | 16.2% | -35.4% (active) | 23.6% | 30.8% | 59% |
| COc1cc(COC(=O)CCCCC[P+](c2ccccc2)(c2ccccc2)c2ccccc2)c(OC)c2c1OCO2 | 83.5% | 19.4% | 5.27% (active) | 70.2% | 75.1% | 76.9% | 78.2% | 15.6% | 43.3% | 99.3% | 32.3% | 59.9% | 55.5% | 56.8% | 44.9% | 3.32% (active) | 46.9% | 35.6% | 51.4% |
| CN1CCN(CCCNc2nccc(-c3c(-c4ccc(F)c(O)c4)nc4sccn34)n2)S1(=O)=O | 97.7% | 66% | -10.4% (active) | 70.8% | 104% | 101% | 113% | 33.8% | 20% | 108% | 57.7% | 122% | 114% | 106% | 86.9% | 72.6% | 11.5% | 50.7% | 12.8% |
| OC1(c2ccc(Cl)c(C(F)(F)F)c2)CCN(CCCC(c2ccc(F)cc2)c2ccc(F)cc2)CC1 | -97% (active) | -20.2% (active) | -75.3% (active) | -87.6% (active) | -90% (active) | -85.3% (active) | -74.6% (active) | -85.6% (active) | -84.8% (active) | -78.5% (active) | -88.1% (active) | -66.3% (active) | 12.1% | -93.1% (active) | -65.5% (active) | -93.5% (active) | -92.6% (active) | -96.1% (active) | -94.4% (active) |
| CN1C(=O)N(C)C2NC(N/N=C/c3ccccc3)=NC21 (configuration not stated) | 108% | 107% | 97.9% | 104% | 99.8% | 101% | 94.9% | 98.8% | 98.8% | 103% | 111% | 76.3% | 102% | 101% | 95.6% | 102% | 100% | 96.5% | 102% |
